Reference: PubChem BioAssay
Activity calls are given as the source filed them. Unless noted, the rule behind the calls is not given here.

Columns and labels:
[1] = compound effects on lung adenocarcinoma cell viability – A549, calcein-AM fluorescence, 48 h, basal, profiling panel (AID 1162); settings: higher = more signal; note: test concentration not given here
[2] = compound effects on differentiated 3T3-L1 adipocyte viability – cell-based, 3T3-L1 adipocytes, calcein-AM fluorescence, 48 h, basal, profiling panel (AID 1163); settings: 3T3-L1 adipocytes viability, higher = more signal; note: test concentration not given here
[3] = compound effects on hepatocellular carcinoma cell viability – HepG2, calcein-AM fluorescence, 48 h, basal, profiling panel (AID 1164); settings: higher = more signal; note: test concentration not given here
[4] = compound effects on multiple myeloma cell viability – MM1S, calcein-AM fluorescence, 48 h, basal, profiling panel (AID 1165); settings: higher = more signal;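 note: viability of MM1S multiple myeloma cells under basal unstimulated conditions; test concentration not given here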
[5] = calcein-AM signal in unstimulated myeloma cells – cell-based, calcein-AM fluorescence, 48 h, PK04 Diversity Set, profiling panel (AID 1166); settings: RPMI8226 myeloma viability, higher = more signal;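 note: cells grown under basal conditions without added stimulus; test concentration not given here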
[6] = JC-1 mitochondrial signal, unstimulated HepG2 cells – cell-based, JC-1 fluorescence, 24 h, 100 nL compound, profiling panel (AID 1167); settings: HepG2 mitochondrial potential, higher = more signal; note: test concentration not given here
[7] = JC-1 mitochondrial signal, unstimulated adipocytes – cell-based, JC-1 fluorescence, 3T3-L1 adipocytes, 24 h, 100 nL compound, profiling panel (AID 1168); settings: JC-1 mitochondrial fluorescence, higher = more signal, called active from +8 up or from −8 down; note: test concentration not given here
[8] = JC-1 mitochondrial signal, unstimulated myeloma cells – cell-based, JC-1 fluorescence, RPMI8226, 24 h, 100 nL compound, profiling panel (AID 1169); settings: JC-1 mitochondrial potential fluorescence, higher = more signal; note: test concentration not given here
[9] = JC-1 mitochondrial signal, unstimulated MM1S myeloma – cell-based, JC-1 fluorescence, 24 h, 100 nL compound, profiling panel (AID 1170); settings: MM1S mitochondrial potential, higher = more signal; note: test concentration not given here
[10] = resazurin metabolic signal in A549 cells – cell-based, resazurin fluorescence, 24 h, PK04 Diversity Set, profiling panel (AID 1171); settings: A549 viability, higher = more signal, called active from +8 up or from −8 down; note: test concentration not given here
[11] = resazurin metabolic signal in HepG2 cells – cell-based, resazurin fluorescence, 24 h, PK04 Diversity Set, profiling panel (AID 1172); settings: HepG2 viability, higher = more signal; note: test concentration not given here
[12] = budding yeast growth changes without added modifier – OD600, strain BY4716, 24 h, basal condition, primary screen (AID 1173); settings: S. cerevisiae BY4716 growth, OD600, 24 h; higher = more signal, called active from +8 up or from −8 down
[13] = viability profiling in MM1S myeloma cells – cell-based, resazurin fluorescence, basal, 24 h, PK04 Diversity Set, profiling panel (AID 1174); settings: higher = more signal, called active from +8 up or from −8 down; note: test concentration not given here
[14] = target: Dihydroorotate dehydrogenase (quinone), mitochondrial (Plasmodium falciparum (isolate 3D7)) (UniProt Q08210); assay: inhibition of P. falciparum DHODH – biochemical, C-terminal His tag, absorbance 600 nm, primary screen (AID 1175); settings: PfDHODH enzyme, DCIP absorbance 600 nm; higher = more signal, called active from +8 up or from −8 down;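 note: recombinant parasite enzyme with a five histidine tag at its C terminus; test concentration not given here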
Chain of Dihydroorotate dehydrogenase (quinone), mitochondrial (Plasmodium falciparum (isolate 3D7)) (Q08210 whole entry, looked up): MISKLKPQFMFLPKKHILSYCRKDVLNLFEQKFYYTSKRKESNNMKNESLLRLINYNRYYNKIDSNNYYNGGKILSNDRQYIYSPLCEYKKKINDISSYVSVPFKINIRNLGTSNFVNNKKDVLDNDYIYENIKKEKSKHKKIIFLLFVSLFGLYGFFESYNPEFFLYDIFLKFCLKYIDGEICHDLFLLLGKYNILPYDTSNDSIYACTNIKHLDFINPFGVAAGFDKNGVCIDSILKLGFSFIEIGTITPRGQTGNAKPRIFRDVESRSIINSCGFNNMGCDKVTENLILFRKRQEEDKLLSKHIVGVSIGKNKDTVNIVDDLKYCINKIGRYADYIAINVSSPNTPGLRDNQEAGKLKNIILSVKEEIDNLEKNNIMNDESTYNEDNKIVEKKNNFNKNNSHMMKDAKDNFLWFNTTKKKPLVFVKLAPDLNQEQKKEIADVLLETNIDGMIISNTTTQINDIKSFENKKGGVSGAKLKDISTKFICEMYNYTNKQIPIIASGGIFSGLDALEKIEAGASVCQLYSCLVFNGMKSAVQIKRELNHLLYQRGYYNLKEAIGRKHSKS

[15] = inhibition of PAO1 biofilm formation – strain PAO1, LB-PBS medium, absorbance 600 nm, primary screen (AID 1176); note: test concentration not given here; settings: P. aeruginosa PAO1 growth/biofilm, A600, 12 h; higher = more signal
[16] = growth modulation of vineyard yeast isolate – strain RM11-1a, OD600, basal, 24 h, primary screen (AID 1177);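 note: cultures grown under basal conditions with no added stressor; test concentration not given here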; settings: S. cerevisiae RM11-1a growth, OD600, 24 h; higher = more signal, called active from +8 up or from −8 down
[17] = growth of efflux-deficient E. coli DRC39 – strain DRC39, OD650, 24 h, E. coli filamentation inducers, primary screen (AID 1178);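 note: growth measured as culture turbidity by optical density at 650 nm; test concentration not given here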; settings: E. coli DRC39 acrAB, higher = more signal, called active from +8 up or from −8 down
[18] = growth of efflux-deficient E. coli DRC39 – strain DRC39, OD650, 48 h, E. coli filamentation inducers, primary screen (AID 1179);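 note: screen aims at cell division blockers that make cells filament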; settings: E. coli DRC39 delta-acrAB growth, higher = more signal, called active from +8 up or from −8 down
[19] = viability profiling in RPMI8226 myeloma cells – cell-based, resazurin fluorescence, basal, 24 h, PK04 Diversity Set, profiling panel (AID 1180); settings: higher = more signal;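 note: RPMI8826 multiple myeloma cell line at 5000 cells per well; test concentration not given here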
[20] = target: E3 ubiquitin-protein ligase XIAP (Homo sapiens) (UniProt P98170); assay: small molecules binding XIAP protein – biophysical, small-molecule microarray, fluorescence 635 nm, primary screen (AID 1181); settings: higher = more signal;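 note: score merges 667 nm emission and signal to noise over triplicate slides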
Chain of E3 ubiquitin-protein ligase XIAP (Homo sapiens) (P98170 whole entry, looked up): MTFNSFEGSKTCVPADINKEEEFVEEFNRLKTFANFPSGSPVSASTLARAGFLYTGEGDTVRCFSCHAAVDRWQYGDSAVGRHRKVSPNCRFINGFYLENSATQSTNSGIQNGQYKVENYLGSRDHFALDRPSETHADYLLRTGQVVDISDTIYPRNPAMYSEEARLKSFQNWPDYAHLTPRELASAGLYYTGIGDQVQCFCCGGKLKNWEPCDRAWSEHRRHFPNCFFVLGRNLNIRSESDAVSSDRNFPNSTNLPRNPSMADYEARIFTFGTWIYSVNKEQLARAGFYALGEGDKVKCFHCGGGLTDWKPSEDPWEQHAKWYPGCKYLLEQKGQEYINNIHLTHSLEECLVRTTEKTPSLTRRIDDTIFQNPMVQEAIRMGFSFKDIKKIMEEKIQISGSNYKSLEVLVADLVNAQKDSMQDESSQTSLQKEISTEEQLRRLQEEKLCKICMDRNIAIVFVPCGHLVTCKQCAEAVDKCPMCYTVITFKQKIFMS

C=CCN1C(=O)[C@]2(O[C@H](CCO)[C@@H]([Si](C)(C)c3ccc(OC)cc3)[C@@H]2C)c2cc(N3C(=O)c4ccccc4Oc4ccccc43)ccc21
z-score [1]: -3.65 | z-score [2]: 0.139 | z-score [3]: -4.64 | z-score [4]: -2.73 | z-score [5]: -4.35 | z-score [6]: -2.08 | z-score [7]: -0.599 (inactive) | z-score [8]: -1.04 | z-score [9]: -2.15 | z-score [10]: -5.48 (inactive) | z-score [11]: -5.91 | z-score [12]: 0.84 (inactive) | z-score [13]: -8.74 (active) | composite z-score [14]: 1.11 (inactive) | z-score [15]: 0.106 (inactive) | z-score [16]: 4.06 (inactive) | z-score [17]: 0.229 (inactive) | z-score [18]: -0.757 (inactive) | z-score [19]: -6.28 | composite z-score [20]: -0.138

[N-]=[N+]=Nc1ccccc1C[C@@]1(C(=O)NCC(O)CO)N=C(c2ccc(OCCCO)cc2)O[C@@H]1c1ccccc1N=[N+]=[N-] (stereo not given in full)
z-score [1]: -3.97 | z-score [2]: -0.0164 | z-score [3]: -4.63 | z-score [4]: -3.55 | z-score [5]: -3.85 | z-score [6]: -2 | z-score [7]: -0.264 (inactive) | z-score [8]: -1.21 | z-score [9]: -1.34 | z-score [10]: -3.27 (inactive) | z-score [11]: -2.15 | z-score [12]: -1.75 (inactive) | z-score [13]: -2.42 (inactive) | composite z-score [14]: 0.791 (inactive) | z-score [15]: 0.122 (inactive) | z-score [16]: 0.629 (inactive) | z-score [17]: 0.2 (inactive) | z-score [18]: -0.456 (inactive) | z-score [19]: -2.25 | composite z-score [20]: 0.0651

CC[C@@H](O[Si](C#C[Si](C(C)C)(C(C)C)C(C)C)(C(C)C)C(C)C)c1cn(Cc2cccc(Cl)c2)nn1
z-score [1]: -0.163 | z-score [2]: -1.25 | z-score [3]: 0.0222 | z-score [4]: 0.534 | z-score [5]: 0.0929 | z-score [6]: 0.0106 | z-score [7]: -0.00161 (inactive) | z-score [8]: 0.0677 | z-score [9]: -1.25 | z-score [10]: 0.359 (inactive) | z-score [11]: 0.318 | z-score [12]: 1.42 (inactive) | z-score [13]: 0.0769 (inactive) | composite z-score [14]: 0.625 (inactive) | z-score [15]: 0.313 (inactive) | z-score [16]: 1.33 (inactive) | z-score [17]: -0.0544 (inactive) | z-score [18]: 0.309 (inactive) | z-score [19]: 0.961 | composite z-score [20]: 0.0583

COCCCNC(=O)[C@]1(Cc2ccccc2N=[N+]=[N-])N=C(c2ccc(OCCCO)cc2)O[C@@H]1c1ccccc1
z-score [1]: -0.751 | z-score [2]: 0.16 | z-score [3]: -0.757 | z-score [4]: -3.22 | z-score [5]: -3.9 | z-score [6]: 2.34 | z-score [7]: 1.84 (inactive) | z-score [8]: -1.27 | z-score [9]: -0.774 | z-score [10]: 0.345 (inactive) | z-score [11]: 0.83 | z-score [12]: -0.591 (inactive) | z-score [13]: -1.25 (inactive) | composite z-score [14]: -0.28 (inactive) | z-score [15]: -0.444 (inactive) | z-score [16]: -0.029 (inactive) | z-score [17]: 2.99 (inactive) | z-score [18]: 0.26 (inactive) | z-score [19]: -0.953 | composite z-score [20]: 0.267

O=C(O)C1=CC[C@H]2C(=O)N(c3ccccc3)C(=O)[C@@H]12
z-score [1]: -1.05 | z-score [2]: -0.261 | z-score [3]: -0.625 | z-score [4]: -0.911 | z-score [5]: -0.222 | z-score [6]: -0.915 | z-score [7]: -0.162 (inactive) | z-score [8]: 0.364 | z-score [9]: -1.46 | z-score [10]: 0.64 (inactive) | z-score [11]: -0.0581 | z-score [12]: 1.53 (inactive) | z-score [13]: -0.849 (inactive) | composite z-score [14]: 0.609 (inactive) | z-score [15]: 0.477 (inactive) | z-score [16]: 1.6 (inactive) | z-score [17]: -0.897 (inactive) | z-score [18]: -0.453 (inactive) | z-score [19]: -1.24 | composite z-score [20]: 0.997

COc1ccc([Si](C)(C)[C@H]2[C@H](CC(=O)N3CCC[C@H]3CO)O[C@@]3(C(=O)N(C)c4c(Br)cc(C)cc43)[C@@H]2C)cc1
z-score [1]: 0.709 | z-score [2]: -0.333 | z-score [3]: -0.232 | z-score [4]: 0.0328 | z-score [5]: -0.63 | z-score [6]: 0.604 | z-score [7]: 0.123 (inactive) | z-score [8]: -0.126 | z-score [9]: -0.468 | z-score [10]: 0.809 (inactive) | z-score [11]: 0.728 | z-score [12]: -0.966 (inactive) | z-score [13]: 0.968 (inactive) | composite z-score [14]: -1.3 (inactive) | z-score [15]: 0.92 (inactive) | z-score [16]: 0.301 (inactive) | z-score [17]: 0.541 (inactive) | z-score [18]: 0.24 (inactive) | z-score [19]: 0.235 | composite z-score [20]: 1.43

COC(=O)[C@@]1(Cc2ccc(F)cc2)[C@H]2c3cc(C(=O)N(C)C)n(Cc4ccc(C(F)(F)F)nc4)c3C[C@H]2CN1C(=O)c1ccccc1
z-score [1]: -0.509 | z-score [2]: -0.602 | z-score [3]: 0.158 | z-score [4]: -0.201 | z-score [5]: -1.36 | z-score [6]: 1.79 | z-score [7]: -0.602 (inactive) | z-score [8]: -0.135 | z-score [9]: -1.48 | z-score [10]: -0.695 (inactive) | z-score [11]: -0.575 | z-score [12]: 0.512 (inactive) | z-score [13]: -1.04 (inactive) | composite z-score [14]: 0.0058 (inactive) | z-score [15]: -0.359 (inactive) | z-score [16]: 0.337 (inactive) | z-score [17]: -0.532 (inactive) | z-score [18]: -0.171 (inactive) | z-score [19]: -0.912 | composite z-score [20]: 0.109

COCCOC(=O)N1C(=O)[C@@]2(c3cc(C#CCNC(N)=O)ccc31)[C@H](C(=O)Nc1nc3ccccc3s1)[C@H]1C(=O)O[C@H](c3ccccc3)[C@H](c3ccccc3)N1[C@@H]2c1ccc(O)cc1
z-score [1]: -0.277 | z-score [2]: -0.133 | z-score [3]: -0.287 | z-score [4]: -1.19 | z-score [5]: 0.258 | z-score [6]: -3.96 | z-score [7]: -2.98 (inactive) | z-score [8]: -0.776 | z-score [9]: -1.14 | z-score [10]: 0.14 (inactive) | z-score [11]: 0.0612 | z-score [12]: 1.1 (inactive) | z-score [13]: -0.355 (inactive) | composite z-score [14]: 0.582 (inactive) | z-score [15]: 0.558 (inactive) | z-score [16]: 1.37 (inactive) | z-score [17]: 0.0967 (inactive) | z-score [18]: -0.211 (inactive) | z-score [19]: -1.37 | composite z-score [20]: 0.273

C=CC[C@]1(C(=O)NCCN2CCOCC2)N=C(c2ccc(OCCCO)cc2)O[C@H]1c1ccccc1
z-score [1]: -0.139 | z-score [2]: -0.0761 | z-score [3]: -0.0656 | z-score [4]: -0.736 | z-score [5]: 0.0634 | z-score [6]: -0.607 | z-score [7]: -0.442 (inactive) | z-score [8]: -0.176 | z-score [9]: -0.255 | z-score [10]: 1.63 (inactive) | z-score [11]: 0.543 | z-score [12]: -0.916 (inactive) | z-score [13]: 0.635 (inactive) | composite z-score [14]: 0.507 (inactive) | z-score [15]: 0.509 (inactive) | z-score [16]: -0.548 (inactive) | z-score [17]: -0.0082 (inactive) | z-score [18]: -0.864 (inactive) | z-score [19]: 0.749 | composite z-score [20]: -0.0351
